Source: PubChem BioAssay (NCATS)
Records with an inconclusive call do not appear. Active and inactive are the calls of the source. The call rests on the fitted dose curve; in most records, active means well fitted inhibition curve with a large enough effect; inconclusive means small, poorly fitted or top-dose-only effect; inactive means no such curve, though single readings can be large or run the other way.

Target: Retinaldehyde dehydrogenase 3 (Homo sapiens) (UniProt P47895)
Test: qHTS for Inhibitors of the Aldehyde Dehydrogenase Family (ALDH1A3) Primary screen (AID 2061315);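 further: plate controls were DMSO vehicle for no effect and reference inhibitor for full effect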
Conditions: ALDH inhibition qHTS; series mostly up to 56 µM; activity change, negative = inhibition: at the top concentration

| Structure (SMILES) | activity change, negative = inhibition |
| --- | --- |
| C=C1CC[C@@H]2[C@](C)(CO)[C@H](O)CC[C@@]2(C)[C@@H]1C/C=C1/C(=O)OCC1O (some centres undefined) | -9.84% (inactive) |
| C=C1C[C@@]23CCC4[C@@](C)(CCC[C@@]4(C)C(=O)OC)C2CC[C@@H]1C3 (some centres undefined) | -0.974% (inactive) |
| OC[C@H]1O[C@@H](OCCc2ccccc2)[C@H](O[C@@H]2OC[C@@H](O)[C@H](O)[C@H]2O)[C@@H](O)[C@@H]1O | 8.92% [at 28 µM] (inactive) |
| C=C(COC(=O)C(C)C)C1Oc2cc(C(C)=O)ccc2C1OC(=O)C(C)C (centres undefined) | 16.2% (inactive) |
| Cc1cn2c(N)c(Cl)cc(C(=O)NCC3CCN(CC(C)C)CC3)c2n1 | 2.36% (inactive) |
| CC(C)C(=O)O[C@@H]1[C@@H](O)[C@@H](O[C@H]2O[C@H](CO)[C@@H](O)[C@H](O)[C@H]2O)O[C@H](CO)[C@H]1O | 7.75% [at 28 µM] (inactive) |
| CC(=O)OC1CC(C)C2(CCC3(CC(=O)OC3O)O2)C2(C)CCCC(C)(C)C12 (centres undefined) | 15.2% [at 28 µM] (inactive) |
| C[C@H]1CC(=O)C2=C(C1)C(O)C(O)[C@@]1(O)[C@H]2C(=O)c2cccc(O)c2[C@@H]1O (some centres undefined) | -5.74% (inactive) |
| CN1[C@@H]2CC[C@H]1CC(NC(=O)n1c(=O)[nH]c3ccccc31)C2 (some centres undefined) | 1.4% (inactive) |
| C/C(=C/CO)CC[C@@H]1[C@@](C)(O)CCC2C(C)(C)CCC[C@]21C (some centres undefined) | 3.93% (inactive) |
| CC(=O)OC(C)(C)/C=C/C(=O)[C@](C)(O)[C@H]1C(O)C[C@@]2(C)[C@@H]3CC=C4[C@@H](C=C(O[C@@H]5O[C@H](CO)[C@@H](O)[C@H](O)[C@H]5O)C(=O)C4(C)C)[C@]3(C)C(=O)C[C@]12C (some centres undefined) | 6.67% [at 16.9 µM] (inactive) |
| CC1OC(O[C@@H]2[C@H](O)[C@@H](OC3OC(CO)C(O)C(O)C3O)[C@H](OC(=O)[C@]34CCC(C)(C)C[C@H]3C3=CCC5[C@@]6(C)CC[C@H](O[C@@H]7O[C@H](C(=O)O)[C@@H](O)[C@H](O[C@@H]8OC[C@@H](O)[C@H](O)[C@H]8O)[C@H]7O[C@@H]7O[C@H](CO)[C@H](O)[C@H](O)[C@H]7O)[C@@](C)(C=O)C6CC[C@@]5(C)[C@]3(C)C[C@H]4O)O[C@@H]2C)C(O)C(O)C1OC1OCC(O)C(O)C1O (some centres undefined) | 11.9% [at 11.2 µM] (inactive) |
| CC1CC[C@]2(C(=O)O)CC[C@]3(C(=O)O)C(=CCC4[C@@]5(C)CC[C@H](OC6OC(C)C(O)C(OC7OC(CO)C(O)C(O)C7O)C6O)C(C)(C)C5CC[C@]43C)C2C1C (some centres undefined) | 9.03% [at 16.9 µM] (inactive) |
| COC(=O)CC1(O)C(=O)Nc2ccccc21 (centres undefined) | -4.11% (inactive) |
